{"source": "PubChem BioAssay (NCI)", "note": "Compounds without any hit were thinned out: in the full panel of roughly 83,000, 20% have a hit.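 Interpretation: 100, growth as untreated; towards 0, rising growth inhibition; 0, no net growth; 0 to -100, cell death. Compounds scoring below 10 were considered active.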 The source made the active and inactive calls."}
{"system": "OVCAR-4 ovarian", "assay": "NCI-60 one-dose screen, 48 h (100 = growth as untreated, 0 = no growth, -100 = all killed)", "settings": "10 µM unless noted"}
{"smiles": "CC(Sc1nc2sc3c(c2c(=O)n1-c1ccc(Cl)cc1)CCCC3)C(=O)Nc1nc(-c2ccc(Br)cc2)cs1", "note": "(stereo not drawn)", "growth": "109% (inactive)"}
{"smiles": "C[C@@H](Nc1ncnc2ccc(-c3cnc(N)nc3)cc12)c1ccc(F)cc1", "growth": "74.3% (inactive)"}
{"smiles": "CC1(C)CC[C@]23CC[C@]4(C)[C@H](CC[C@@H]5[C@@]6(C)CCCNC(C)(C)[C@@H]6CC[C@]54C)[C@H]2[C@H]1OC3", "growth": "-51.2% (active)"}
{"smiles": "COc1ccc(C(=O)c2nc3ccccc3n2CC(=O)c2ccc(Cl)cc2)cc1", "growth": "43.3% (inactive)"}
{"system": "SK-OV-3 ovarian", "assay": "NCI-60 one-dose screen, 48 h (100 = growth as untreated, 0 = no growth, -100 = all killed)", "settings": "10 µM unless noted"}
{"smiles": "CCCCCN1C=C/C(=C\\C(=O)N(C)c2ccc(Oc3ccccc3)cc2)c2ccccc21", "growth": "87.3% (inactive)"}
{"smiles": "CNC(=O)c1cncc(Cn2nc(C)c(NC(=O)c3ccc(COc4ccc(C(F)(F)F)cc4C)cc3)c2C)c1", "growth": "76.7% (inactive)"}
{"smiles": "Nc1c(C(=O)Nc2ccnc3ccccc23)sc2nc3c(cc12)CN(Cc1ccccc1)CC3", "growth": "98.9% (inactive)"}
{"smiles": "CC1=C(C(=O)/C=C/c2ccc(N(C)C)cc2)C(c2ccccc2)NC(=S)N1", "note": "(stereo not drawn)", "growth": "111% (inactive)"}
{"smiles": "Nc1nc(Nc2ccccc2SSc2ccccc2Nc2nc(N)nc(-c3cccs3)n2)nc(-c2ccsc2)n1", "growth": "110% (inactive)"}
{"smiles": "COc1cc2c(cc1OC)C(=O)/C(=C/c1cc(C)c(O)c(C)c1)S2", "growth": "52.1% (inactive)"}
{"smiles": "COc1cc2c(=O)n(CCCN(C)C)c3c4cc5c(cc4ccc3c2cc1OC)OCO5", "growth": "102% (inactive)"}
{"smiles": "CCN(CC)CC[n+]1cc2cc(OC)c(OC)cc2c2ccc3cc4c(cc3c21)OCO4", "growth": "-10.7% (active)"}
{"smiles": "O=C(Nc1ccc(NC(=O)c2cc(=O)[nH]c3ccccc23)cc1)Nc1cccc(Cl)c1", "growth": "74.8% (inactive)"}
